Most compounds without a hit are left out; they make up all but 3.8% or so of the library.
Mot1-301 SUMO = inhibitors of SUMOylation pathway: yeast Mot1-301 growth rescue; S. cerevisiae Mot1-301 growth rescue, ATP luminescence, 38.5C; percent above DMSO median, 100 means doubled; growth rescue, % at 18.8 µM; 1% of 320,000 active; AID 2716;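 active means every valid replicate shows activation above 250% relative to neutral control wells; inactive means the rest, any valid replicate at or below 250%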
aDG glyco up = alpha-DG glycosylation activation | Pro5-aDG cells, alpha-DG glycosylation AlphaScreen (IIH6); 0% Pro5, 100% B10-LARGE cell signal | activation, % at 10 µM | 0.22% of 360,000 active;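 active means activation of at least 8% versus controls, or a plate z-score of at least 8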;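 further: Pro5 are CHO cells carrying HIG-tagged alpha-DG that lacks glycosylation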
H9c2 protect = myocardial damage modulation in H9c2 cells | H9c2 cardiomyocytes, H2O2 injury protection, ATPLite, 2 h | protection from H2O2 cell death, % at 20 µM | 0.63% of 360,000 active;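 active means compounds giving at least 50% protection of heart cells from peroxide-induced death in the single-dose screen, raw or plate-pattern-corrected value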
MPTP block = blocks calcium-induced mitochondrial swelling; isolated mouse mitochondria, Ca2+ swelling absorbance, 30 min; 1.4% of 360,000 active; inhibition, % at 10 µM; AID 602449;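 active means inhibition of 50% or more, scaled per plate between neutral and stimulator controls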
FAS TE block = FAS thioesterase (human) inhibition; P49327; recombinant FAS-TE, OMFH fluorogenic substrate, fluorescence endpoint; inhibition, % at 15 µM; 0.67% of 360,000 active;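 active means compounds whose normalised, plate-corrected inhibition of enzyme fluorescence in the single-dose primary screen is 50% or more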
Target sequence (P49327 whole entry, looked up): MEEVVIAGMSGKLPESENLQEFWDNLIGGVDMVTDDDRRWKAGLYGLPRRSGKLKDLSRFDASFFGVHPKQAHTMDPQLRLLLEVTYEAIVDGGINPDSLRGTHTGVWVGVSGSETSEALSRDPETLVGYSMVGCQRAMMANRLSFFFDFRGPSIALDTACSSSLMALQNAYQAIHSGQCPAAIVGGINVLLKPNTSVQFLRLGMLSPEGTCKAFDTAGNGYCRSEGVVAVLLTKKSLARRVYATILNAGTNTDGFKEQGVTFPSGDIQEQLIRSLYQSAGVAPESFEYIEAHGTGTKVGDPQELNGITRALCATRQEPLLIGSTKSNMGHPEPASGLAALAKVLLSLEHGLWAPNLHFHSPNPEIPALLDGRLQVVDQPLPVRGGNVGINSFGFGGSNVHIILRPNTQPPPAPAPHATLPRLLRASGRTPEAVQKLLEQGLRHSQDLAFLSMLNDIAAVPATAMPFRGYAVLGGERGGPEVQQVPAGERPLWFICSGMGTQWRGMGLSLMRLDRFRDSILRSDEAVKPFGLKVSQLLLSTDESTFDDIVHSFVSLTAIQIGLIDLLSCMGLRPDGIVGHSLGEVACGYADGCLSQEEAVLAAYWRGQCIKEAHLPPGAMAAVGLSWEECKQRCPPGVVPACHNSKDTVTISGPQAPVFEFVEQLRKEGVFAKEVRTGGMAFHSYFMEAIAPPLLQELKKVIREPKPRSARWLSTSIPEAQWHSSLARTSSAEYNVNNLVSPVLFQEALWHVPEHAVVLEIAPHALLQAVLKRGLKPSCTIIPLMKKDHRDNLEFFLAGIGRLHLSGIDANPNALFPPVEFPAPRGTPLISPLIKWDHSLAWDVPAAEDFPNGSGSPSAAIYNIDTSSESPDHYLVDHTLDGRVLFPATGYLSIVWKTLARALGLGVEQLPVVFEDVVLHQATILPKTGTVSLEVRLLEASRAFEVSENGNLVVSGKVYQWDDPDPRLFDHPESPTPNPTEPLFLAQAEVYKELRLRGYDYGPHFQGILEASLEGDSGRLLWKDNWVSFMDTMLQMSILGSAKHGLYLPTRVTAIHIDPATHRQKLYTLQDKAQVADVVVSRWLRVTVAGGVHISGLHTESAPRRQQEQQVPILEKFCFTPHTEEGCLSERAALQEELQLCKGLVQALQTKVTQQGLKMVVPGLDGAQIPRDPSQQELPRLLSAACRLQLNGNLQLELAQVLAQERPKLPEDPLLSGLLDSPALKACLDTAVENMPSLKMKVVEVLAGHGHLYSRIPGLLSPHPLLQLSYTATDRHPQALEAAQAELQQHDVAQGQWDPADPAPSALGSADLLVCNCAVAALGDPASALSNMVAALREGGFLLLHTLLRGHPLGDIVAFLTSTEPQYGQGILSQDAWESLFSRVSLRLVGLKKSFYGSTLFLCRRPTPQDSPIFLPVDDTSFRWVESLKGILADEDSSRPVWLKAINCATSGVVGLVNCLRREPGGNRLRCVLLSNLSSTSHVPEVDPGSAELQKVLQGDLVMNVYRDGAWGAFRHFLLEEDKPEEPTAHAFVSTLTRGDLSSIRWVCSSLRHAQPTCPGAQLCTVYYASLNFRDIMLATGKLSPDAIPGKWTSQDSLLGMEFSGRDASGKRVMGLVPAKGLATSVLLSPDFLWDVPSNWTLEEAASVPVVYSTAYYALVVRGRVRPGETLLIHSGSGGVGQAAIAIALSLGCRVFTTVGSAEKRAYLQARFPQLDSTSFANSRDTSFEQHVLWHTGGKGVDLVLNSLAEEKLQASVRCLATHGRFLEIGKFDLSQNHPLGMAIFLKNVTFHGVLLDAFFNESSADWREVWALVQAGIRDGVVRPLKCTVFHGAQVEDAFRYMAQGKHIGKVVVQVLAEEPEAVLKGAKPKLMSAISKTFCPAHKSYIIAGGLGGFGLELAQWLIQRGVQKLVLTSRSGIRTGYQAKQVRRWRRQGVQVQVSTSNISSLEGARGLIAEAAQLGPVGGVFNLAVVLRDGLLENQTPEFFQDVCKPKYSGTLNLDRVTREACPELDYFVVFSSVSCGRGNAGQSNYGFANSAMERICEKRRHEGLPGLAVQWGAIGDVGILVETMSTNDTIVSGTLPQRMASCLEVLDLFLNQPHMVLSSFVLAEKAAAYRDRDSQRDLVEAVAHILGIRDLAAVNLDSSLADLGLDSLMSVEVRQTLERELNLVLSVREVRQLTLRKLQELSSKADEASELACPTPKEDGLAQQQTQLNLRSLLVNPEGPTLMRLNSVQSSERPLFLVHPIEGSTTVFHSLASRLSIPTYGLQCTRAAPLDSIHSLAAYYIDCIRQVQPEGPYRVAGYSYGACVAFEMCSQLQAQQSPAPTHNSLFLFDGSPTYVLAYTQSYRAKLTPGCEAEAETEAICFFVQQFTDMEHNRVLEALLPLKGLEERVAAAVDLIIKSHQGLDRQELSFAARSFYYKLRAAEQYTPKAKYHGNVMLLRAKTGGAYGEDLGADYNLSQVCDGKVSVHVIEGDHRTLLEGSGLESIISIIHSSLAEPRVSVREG
CR mimetic SO = caloric restriction mimetics inhibiting age-related superoxide in yeast. S. cerevisiae aged cells, superoxide DHE fluorescence; hits give low values. superoxide response (% of plate mean), % at 10 µM. 0.18% of 330,000 active. AID 2690;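 active means superoxide response under a set limit, about three screen SD below normal, cut at about 65% in these data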;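 further: yeast aged for seven days with compound at 30 °C before DHE staining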
FAS-TE inh conf = FAS thioesterase (human) inhibition, confirmation. inhibition, % at 15 µM. recombinant FAS-TE, OMFH fluorogenic substrate, fluorescence. shares compounds with FAS TE block. 45% of 2,300 active;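 active means compounds inhibiting the enzyme by at least 50% at 15 µM in any one of the replicates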
Large screens that a line does not name were inactive (follow-up assays come after a bar, where shown).

CCOC(=O)c1cc2c(=O)n3cccc(C)c3nc2n(Cc2ccco2)c1=NC(=O)c1cccnc1	none (no result: Mot1-301 SUMO, CR mimetic SO)
CCc1cccc(OCC(=O)Nc2ccc(C)c(S(=O)(=O)N3CCCCCC3)c2)c1	none
CCOC(=O)[C@@H]1[C@H]2COc3ccc(Br)cc3[C@H]2N2C(=O)N(c3ccc(C)cc3)C(=O)[C@]12C	FAS TE block 60 | FAS-TE inh conf inactive
Cc1c(C(=O)N2CCC2)oc2ccc(Cl)cc12	none
C[C@]12C(=O)N(c3cccc(Cl)c3)C(=O)N1[C@@H]1c3ccccc3OC[C@@H]1[C@H]2c1ccccc1	FAS TE block 58 | FAS-TE inh conf inactive
Cc1cc(/C=C2\SC(=S)NC2=O)c(C)[nH]1	none
COc1ccccc1-c1cc(NC=O)c2ncc(-c3cccc(C(=O)N(C)C)c3)n2c1	none (no result: Mot1-301 SUMO, CR mimetic SO)
COc1ccc2nc3n(c(=O)c2c1)-c1cc(Cl)ccc1C(=O)NC3Cc1ccccc1 (stereo not given)	none (no result: aDG glyco up, H9c2 protect, MPTP block, FAS TE block)
COc1ccc(OC)c(C2=Nn3c(nnc3-c3ccco3)SC2)c1	none
O=C(Nc1cccc(S(=O)(=O)NC2=NCCCCC2)c1)c1cc(-c2ccc(Cl)cc2)nc2ccccc12	FAS TE block 57 | FAS-TE inh conf inactive
COc1ccc(C(=O)N/C(=C\c2ccc([N+](=O)[O-])cc2)C(=O)NC(CCSC)C(=O)O)cc1 (stereo not given)	FAS TE block 57 | FAS-TE inh conf 53
Cn1c(CC(=O)Nc2ccccc2F)nnc1SCC(=O)N1CCOCC1	none
CCc1cc(C(=O)N2CCN(c3ncccn3)CC2)sc1C	none
O=C(O)c1ccsc1Cc1cccs1	none (no result: Mot1-301 SUMO, CR mimetic SO)
COc1ccc(CNC(=O)C2CC(C)=CCC2C(=O)O)cc1 (stereo not given)	none
COc1ccc(NC(=O)Nc2cccc3c2O[C@H](CN(C)C(=O)NC2CCCCC2)[C@@H](C)CN([C@H](C)CO)C3=O)cc1	FAS TE block 78 | FAS-TE inh conf 71
O=c1c2ccccc2c(C=Nc2ccc(S(=O)(=O)N3CCCCC3)cc2)c(O)n1-c1ccc(Cl)cn1	FAS TE block 61 | FAS-TE inh conf inactive
COc1ccccc1CN(C)C(=O)c1cc(S(=O)(=O)N2CCCCCC2)ccc1OC	none (no result: Mot1-301 SUMO, CR mimetic SO)
C=CCNC(=O)c1ccc(NC(=O)CC2SC(N3CCCC3)=NC2=O)cc1 (stereo not given)	none
CCc1noc(C)c1C(=O)OC(C)C(=O)Nc1cc([N+](=O)[O-])ccc1OC (stereo not given)	FAS TE block 75 | FAS-TE inh conf inactive
COc1ccc(NC(=O)/C(C#N)=C/c2c(C)nn(-c3ccc(F)cc3)c2Cl)cc1OC	FAS TE block 56 | FAS-TE inh conf inactive
Cc1ccc(Cl)cc1N1CCN(C(=O)C2CCN(S(=O)(=O)c3cccnc3)CC2)CC1	aDG glyco up 7.5, FAS TE block 50 | FAS-TE inh conf inactive
Cc1ccc(C(=O)c2cnc3cc4c(cc3c2S(=O)(=O)c2ccccc2)OCCO4)cc1	FAS TE block 72 | FAS-TE inh conf inactive
O=C(Nc1cccc2ccccc12)c1ccc([N+](=O)[O-])o1	none
C[C@]12C(=O)N(c3ccc(C(F)(F)F)cc3)C(=O)N1[C@@H]1c3ccccc3OC[C@@H]1[C@H]2c1ccccc1	FAS TE block 60 | FAS-TE inh conf inactive
COc1ccc(S(=O)(=O)N2CCN(C(=O)C3CC3)CC2)cc1Br	none
C=CCNC(=O)NC(=O)COC(=O)CNS(=O)(=O)c1ccc(F)c(F)c1F	none
O=C(NCCN1C(=O)S/C(=C\c2ccccc2)C1=O)C1CCN(S(=O)(=O)c2cccs2)CC1	FAS TE block 53 | FAS-TE inh conf 58
COC(=O)[C@@]12CCCN1[C@H](c1ccc(-c3ccc(Cl)c(Cl)c3)cc1)[C@H]1C(=O)N(C)C(=O)[C@H]12	none
COCCNC(=O)C1(C)CCCN(C(=O)c2ccc(C(F)(F)F)cc2)C1 (stereo not given)	none (no result: Mot1-301 SUMO, CR mimetic SO)
CC(C)N(Cc1nnc(-c2ccc(Cl)cc2)o1)C(=O)c1cc2ccccc2o1	none
O=[N+]([O-])c1cnc(Nc2ccc(Cl)cn2)c([N+](=O)[O-])c1	none
Cc1cn(CC(=O)N[C@H](C)c2cccc3ccccc23)c(=O)[nH]c1=O	none (no result: Mot1-301 SUMO, CR mimetic SO)
O=C(Nc1ccc(F)c(Cl)c1)Nc1cnccn1	none
CCN(C[C@H]1N[C@@](Cc2ccccc2)(C(=O)OC)[C@H]2C(=O)N(Cc3ccccc3)C(=O)[C@@H]12)C(=O)Nc1ccc(C)cc1	none (no result: Mot1-301 SUMO)
CN(C)N1C(N)=C(C#N)C(c2cccc3ccccc23)C2=C1CC(c1ccccc1)CC2=O (stereo not given)	FAS TE block 65 | FAS-TE inh conf inactive
CCOC(=O)[C@H]1[C@H]2COc3ccc(Br)cc3[C@@H]2N2C(=O)c3ccc(Cl)cc3NC(=O)[C@@]12C	FAS TE block 78 | FAS-TE inh conf inactive
O=S(=O)(c1ccccc1)n1ccc(-c2cnc(-c3ccccc3)s2)n1	FAS TE block 63 | FAS-TE inh conf 58
O=C(Nc1cccc(Cl)c1)c1ccccc1NC(=O)C1CCCCC1C(=O)O (stereo not given)	none
Cc1ccc(S(=O)(=O)N(C)C)cc1-n1c(SCC(=O)Nc2ccccc2)nc2ccccc2c1=O	FAS TE block 52 | FAS-TE inh conf inactive
CCS(=O)(=O)N1CCC(C(=O)NC2CCCCC2)CC1	none
Cc1nc2ccc([N+](=O)[O-])cc2c(=O)n1Cc1ccc([N+](=O)[O-])cc1	FAS TE block 59 | FAS-TE inh conf 63
COc1cc(S(=O)(=O)Nc2ccc(C)cc2)ccc1N=Cc1c(C)[nH]n(-c2ccccc2)c1=O	FAS TE block 55 | FAS-TE inh conf inactive
CC(=O)NCCn1c(SCc2cccc([N+](=O)[O-])c2)nc2ccccc2c1=O	FAS TE block 53 | FAS-TE inh conf inactive
CO[C@@H]1CN(C)C(=O)c2ccc(NS(=O)(=O)c3c(C)noc3C)cc2OC[C@@H](C)NC[C@@H]1C	none (no result: Mot1-301 SUMO, H9c2 protect, FAS TE block, CR mimetic SO)
